Data taken from PubChem BioAssay (NCI).
About 83,000 compounds went through this panel and 20% of them were active in at least one assay; those are over-represented in the sample as a whole.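 Testing used 96-well plates and a 48-hour single-concentration exposure. Example: -40 means 40% of the starting cells died.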 Calls of active or inactive are those of the source. How the source made its calls: active means growth percent below 10; inactive means the rest.

How the values were obtained:
Assay in all cases: NCI-60 one-dose screen, 48 h (100 = growth as untreated, 0 = no growth, -100 = all killed)
Conditions in all cases: 10 µM unless noted
SR leukemia = tested on: SR leukemia
RPMI-8226 leukemia = tested on: RPMI-8226 leukemia
OVCAR-8 ovarian = tested on: OVCAR-8 ovarian
OVCAR-5 ovarian = tested on: OVCAR-5 ovarian
OVCAR-4 ovarian = tested on: OVCAR-4 ovarian
SK-OV-3 ovarian = tested on: SK-OV-3 ovarian
IGROV1 ovarian = tested on: IGROV1 ovarian
OVCAR-3 ovarian = tested on: OVCAR-3 ovarian
HS 578T breast = tested on: HS 578T breast
NCI/ADR-RES ovarian = tested on: NCI/ADR-RES ovarian

Measured: growth

Cc1cc(Nc2nc(-c3ccc(F)cc3)nc3ccccc23)n[nH]1
inactive: SR leukemia 20.4% | RPMI-8226 leukemia 94.8% | OVCAR-8 ovarian 95% | OVCAR-5 ovarian 70.3% | OVCAR-4 ovarian 41% | SK-OV-3 ovarian 21% | IGROV1 ovarian 11.3% | OVCAR-3 ovarian 61.5% | HS 578T breast 25.1% | NCI/ADR-RES ovarian 71%

O=C1CCC/C=C\C[C@H]2C=CC(=O)/C2=C/C[C@H](C/C=C\CC(F)(F)F)O1
inactive: OVCAR-8 ovarian 10.4% | OVCAR-4 ovarian 20.6% | HS 578T breast 23.2%
active: SR leukemia 4.02% | RPMI-8226 leukemia -4.51% | OVCAR-5 ovarian -6.91% | SK-OV-3 ovarian -7.52% | IGROV1 ovarian -25.8% | OVCAR-3 ovarian -69.7% | NCI/ADR-RES ovarian 8.83%

CCOC(=O)/C=C\C(=O)NC(N)=O
inactive: SR leukemia 97.3% | RPMI-8226 leukemia 98.5% | OVCAR-8 ovarian 104% | OVCAR-5 ovarian 113% | OVCAR-4 ovarian 120% | SK-OV-3 ovarian 95.9% | IGROV1 ovarian 104% | OVCAR-3 ovarian 110% | HS 578T breast 102% | NCI/ADR-RES ovarian 106%

O=C(Nc1ccc(F)cc1)c1cc([N+](=O)[O-])ccc1O
inactive: SR leukemia 83.7% | RPMI-8226 leukemia 32.4% | OVCAR-8 ovarian 76.2% | OVCAR-5 ovarian 86.1% | OVCAR-4 ovarian 70.5% | SK-OV-3 ovarian 84% | IGROV1 ovarian 66.3% | OVCAR-3 ovarian 56.1% | HS 578T breast 64% | NCI/ADR-RES ovarian 72.9%

CC(C)CCC[C@@H](C)[C@H]1CC[C@H]2[C@@H]3CC[C@H]4C/C(=N/O)CC[C@]4(C)[C@H]3CC[C@]12C
inactive: SR leukemia 99.6% | RPMI-8226 leukemia 101% | OVCAR-8 ovarian 96.8% | OVCAR-5 ovarian 112% | OVCAR-4 ovarian 119% | SK-OV-3 ovarian 104% | IGROV1 ovarian 111% | OVCAR-3 ovarian 113% | HS 578T breast 101% | NCI/ADR-RES ovarian 111%

O=C1CCCCN1CCCCC#Cc1ccccc1C#Cc1ccc([N+](=O)[O-])cc1
inactive: SR leukemia 18.1% | OVCAR-8 ovarian 55.4% | OVCAR-5 ovarian 60% | OVCAR-4 ovarian 60.2% | SK-OV-3 ovarian 71.1% | OVCAR-3 ovarian 56.3% | HS 578T breast 69.4% | NCI/ADR-RES ovarian 43.4%
active: RPMI-8226 leukemia 2.47% | IGROV1 ovarian -36.7%

Cc1cc(N/C=c2\sc3ncnn3c2=O)no1
inactive: SR leukemia 74.8% | RPMI-8226 leukemia 92.5% | OVCAR-8 ovarian 101% | OVCAR-5 ovarian 108% | OVCAR-4 ovarian 106% | SK-OV-3 ovarian 105% | IGROV1 ovarian 94.4% | OVCAR-3 ovarian 95.8% | HS 578T breast 98.9% | NCI/ADR-RES ovarian 99.1%

COc1cc(OC)c(C(=O)/C=C/c2cccc(C#N)c2)c(OC)c1
active: SR leukemia 3.17% | RPMI-8226 leukemia 1.52% | OVCAR-8 ovarian 7.46% | SK-OV-3 ovarian 0.849% | IGROV1 ovarian 9.48% | OVCAR-3 ovarian 9.13%
inactive: OVCAR-5 ovarian 40.1% | OVCAR-4 ovarian 18.1% | HS 578T breast 17.6% | NCI/ADR-RES ovarian 14.8%

CCCC1OC(c2ccc(C(C)C)cc2)OCC1CC (stereo not given)
inactive: SR leukemia 91.7% | RPMI-8226 leukemia 104% | OVCAR-8 ovarian 96.7% | OVCAR-5 ovarian 101% | OVCAR-4 ovarian 112% | SK-OV-3 ovarian 85.5% | IGROV1 ovarian 112% | OVCAR-3 ovarian 107% | HS 578T breast 99.6% | NCI/ADR-RES ovarian 105%

CCN(CC)CCC(=O)c1cccc2ccccc12
inactive: SR leukemia 53.4% | RPMI-8226 leukemia 44.4% | OVCAR-8 ovarian 104% | OVCAR-5 ovarian 98.3% | OVCAR-4 ovarian 119% | SK-OV-3 ovarian 121% | IGROV1 ovarian 101% | OVCAR-3 ovarian 113% | HS 578T breast 101% | NCI/ADR-RES ovarian 104%

COc1cc(-c2n[nH]nc2-c2ccc3c(c2)OCCO3)cc(OC)c1OC
active: SR leukemia 9.29% | RPMI-8226 leukemia 0.653% | OVCAR-8 ovarian 9.51% | SK-OV-3 ovarian 3.32% | OVCAR-3 ovarian -33.9% | NCI/ADR-RES ovarian 2.71%
inactive: OVCAR-5 ovarian 11.7% | OVCAR-4 ovarian 34.8% | IGROV1 ovarian 21.9% | HS 578T breast 12.7%

C=C1C(=O)O[C@H]2[C@H]1CC/C(Cn1cc(-c3ccccc3C(F)(F)F)nn1)=C\CC[C@@]1(C)O[C@@H]21
inactive: SK-OV-3 ovarian 79.1% | HS 578T breast 39.1% | NCI/ADR-RES ovarian 19.6%
active: SR leukemia 2.59% | RPMI-8226 leukemia -29.4% | OVCAR-8 ovarian -27.1% | OVCAR-5 ovarian -18.6% | OVCAR-4 ovarian -19% | IGROV1 ovarian -21.4% | OVCAR-3 ovarian -93.8%

O=c1[nH]c(CN2CCN(c3ccccc3F)CC2)nc2sc3c(c12)CCC3
inactive: SR leukemia 94.8% | RPMI-8226 leukemia 107% | OVCAR-8 ovarian 101% | OVCAR-5 ovarian 96.8% | OVCAR-4 ovarian 112% | SK-OV-3 ovarian 96.5% | IGROV1 ovarian 84.7% | OVCAR-3 ovarian 118% | HS 578T breast 121% | NCI/ADR-RES ovarian 111%

CC(C)C[C@H](NC(=O)Cn1ccc(NCc2ccccc2)cc1=O)B(O)O
active: SR leukemia 5.45% | RPMI-8226 leukemia -13.9% | OVCAR-3 ovarian -54.5% | HS 578T breast 8.69%
inactive: OVCAR-8 ovarian 51.3% | OVCAR-5 ovarian 38.9% | OVCAR-4 ovarian 48.2% | SK-OV-3 ovarian 56.5% | IGROV1 ovarian 41.1% | NCI/ADR-RES ovarian 80.7%

C#CCC1(c2ccc(F)c(F)c2)NS(=O)(=O)c2ccccc21 (stereo not given)
inactive: SR leukemia 76% | RPMI-8226 leukemia 109% | OVCAR-8 ovarian 93.9% | OVCAR-5 ovarian 107% | OVCAR-4 ovarian 105% | SK-OV-3 ovarian 96.9% | IGROV1 ovarian 94.3% | OVCAR-3 ovarian 109% | HS 578T breast 101% | NCI/ADR-RES ovarian 103%

COc1cc(Br)c(OC)cc1Br
inactive: SR leukemia 111% | RPMI-8226 leukemia 96.2% | OVCAR-8 ovarian 105% | OVCAR-5 ovarian 93% | OVCAR-4 ovarian 102% | SK-OV-3 ovarian 101% | IGROV1 ovarian 79.5% | OVCAR-3 ovarian 96.8% | HS 578T breast 94.1% | NCI/ADR-RES ovarian 95.3%

Nc1nc(N)c2nc(CNc3ccc(C(=O)CC(CCC(=O)O)C(=O)O)cc3)cnc2n1 (stereo not given)
inactive: SR leukemia 28.6% | RPMI-8226 leukemia 58.3% | OVCAR-8 ovarian 14.8% | OVCAR-5 ovarian 53.1% | OVCAR-4 ovarian 79.9% | SK-OV-3 ovarian 52% | OVCAR-3 ovarian 49.8% | HS 578T breast 82.4% | NCI/ADR-RES ovarian 25.6%
active: IGROV1 ovarian -58.5%

CCOC(=O)CC(C#N)(CC(=O)OCC)C(=O)OCC
inactive: SR leukemia 100% | RPMI-8226 leukemia 96.1% | OVCAR-8 ovarian 88.8% | OVCAR-5 ovarian 99.9% | OVCAR-4 ovarian 104% | SK-OV-3 ovarian 117% | IGROV1 ovarian 118% | OVCAR-3 ovarian 112% | HS 578T breast 117% | NCI/ADR-RES ovarian 106%

COc1ccc(C2CC(c3cccs3)=NN2c2ccc(S(=O)(=O)NC(=O)Nc3ccc(C)cc3)cc2)cc1 (stereo not given)
inactive: SR leukemia 84.7% | RPMI-8226 leukemia 83.4% | OVCAR-8 ovarian 99.8% | OVCAR-5 ovarian 115% | OVCAR-4 ovarian 106% | SK-OV-3 ovarian 78.3% | IGROV1 ovarian 108% | OVCAR-3 ovarian 98.2% | HS 578T breast 96% | NCI/ADR-RES ovarian 103%

C[N+](C)(C)c1ccc(CC2c3ccccc3-c3ccccc32)cc1
active: HS 578T breast 4.68%
inactive: SR leukemia 85% | RPMI-8226 leukemia 68.6% | OVCAR-8 ovarian 85.7% | OVCAR-5 ovarian 86.1% | OVCAR-4 ovarian 85.2% | SK-OV-3 ovarian 75.3% | IGROV1 ovarian 64.4% | OVCAR-3 ovarian 67% | NCI/ADR-RES ovarian 107%

CCSc1nnc(NC(=O)COc2ccc(Cl)cc2C)s1
active: IGROV1 ovarian -17.9%
inactive: SR leukemia 43.4% | RPMI-8226 leukemia 94.6% | OVCAR-8 ovarian 100% | OVCAR-5 ovarian 96.2% | OVCAR-4 ovarian 107% | SK-OV-3 ovarian 93.5% | OVCAR-3 ovarian 94.8% | HS 578T breast 101% | NCI/ADR-RES ovarian 106%

O=C(Nc1ccccc1)OCC1OCOC(COC(=O)Nc2ccccc2)C1OC(=O)Nc1ccccc1 (stereo not given)
inactive: SR leukemia 18.1% | RPMI-8226 leukemia 40.1% | OVCAR-8 ovarian 32% | OVCAR-5 ovarian 52.5% | SK-OV-3 ovarian 91.5% | IGROV1 ovarian 70.8% | OVCAR-3 ovarian 28.8% | HS 578T breast 67.7% | NCI/ADR-RES ovarian 69.8%
active: OVCAR-4 ovarian -44.6%

CC(Br)C(Br)c1cc2c(cc1Br)OCO2 (stereo not given)
inactive: SR leukemia 98.6% | RPMI-8226 leukemia 105% | OVCAR-8 ovarian 100% | OVCAR-5 ovarian 98.6% | OVCAR-4 ovarian 105% | SK-OV-3 ovarian 84% | IGROV1 ovarian 97.5% | OVCAR-3 ovarian 107% | NCI/ADR-RES ovarian 99.1%
active: HS 578T breast -96.5%

CC1=NN2C(=NC3=C(CCC/C3=C\c3ccc(Cl)cc3)C2c2ccc(Cl)cc2)S1 (stereo not given)
active: RPMI-8226 leukemia -18.4%
inactive: SR leukemia 64.5% | OVCAR-8 ovarian 90.2% | OVCAR-5 ovarian 103% | OVCAR-4 ovarian 86.8% | SK-OV-3 ovarian 115% | IGROV1 ovarian 103% | OVCAR-3 ovarian 108% | HS 578T breast 101% | NCI/ADR-RES ovarian 106%

CC(=O)Nc1ccc(S(=O)(=O)N2C(=O)CCC2C(=O)Nc2ccc(Br)cc2)cc1 (stereo not given)
inactive: SR leukemia 16.9% | RPMI-8226 leukemia 10.1% | OVCAR-8 ovarian 47.5% | OVCAR-5 ovarian 77.5% | OVCAR-4 ovarian 25.5% | SK-OV-3 ovarian 69.2% | IGROV1 ovarian 37.4% | OVCAR-3 ovarian 24.4% | HS 578T breast 56.6% | NCI/ADR-RES ovarian 41.8%

COc1ccc(S(=O)(=O)Nc2cc(/C=C\c3cc(OC)c(OC)c(OC)c3)cc(OC)c2OC)cc1OC
active: OVCAR-3 ovarian -18.2% | HS 578T breast 8.3%
inactive: SR leukemia 20% | RPMI-8226 leukemia 25.3% | OVCAR-8 ovarian 41% | OVCAR-5 ovarian 30.8% | OVCAR-4 ovarian 39.7% | SK-OV-3 ovarian 17.1% | IGROV1 ovarian 49.5% | NCI/ADR-RES ovarian 12.6%

COc1cc(-c2csc(NC(=O)Nc3ccc(Cl)cc3Cl)n2)cc(OC)c1OC
inactive: SR leukemia 23.1% | RPMI-8226 leukemia 30% | OVCAR-8 ovarian 45.4% | OVCAR-5 ovarian 75.8% | OVCAR-4 ovarian 55.5% | SK-OV-3 ovarian 55.5% | IGROV1 ovarian 51.7% | OVCAR-3 ovarian 20.5% | HS 578T breast 34.5%
active: NCI/ADR-RES ovarian 9.75%

CC(C)(C)OC(=O)N1C/C(=C\c2cccs2)C(=O)/C(=C/c2cccs2)C1
inactive: SR leukemia 55.5% | RPMI-8226 leukemia 55.4% | OVCAR-8 ovarian 87.8% | OVCAR-5 ovarian 109% | OVCAR-4 ovarian 82.2% | SK-OV-3 ovarian 90.1% | IGROV1 ovarian 83% | OVCAR-3 ovarian 104% | HS 578T breast 93.3% | NCI/ADR-RES ovarian 96.3%
